IL-1B inflam inh: qHTS for Inhibitors of Inflammasome Signaling: IL-1-beta AlphaLISA Primary Screen; THP-1 LPS/ATP IL-1B secretion, AlphaLISA, 16 h; stronger effect = lower value; activity change, % at 57.5 µM; hit rate 4.7% among 360,000; AID 743279, 2014; in the data active = activity change below about -50%; inconclusive = mostly about -30% to -49%; note: % is set by controls: 0 for no effect and ±100 for the full control effect
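Secreted IL-1B measured by AlphaLISA bead assay after 16 h compound exposure of THP-1 cells; compounds (final up to 57.5 uM) added 1 h before LPS (250 ng/mL) and ATP (1.25 mM) stimulation; lower signal means less secretion.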
SW480 rerep: A quantitative high throughput screen for small molecules that induce DNA re-replication in SW480 colon adenocarcinoma cells | SW480 DNA re-replication, Hoechst DNA content imaging, 48 h | Potency, µM (highest dose often 46.1 µM), without a hit: at the highest dose re-replication activation, actives largely listed as activators | hit rate 1.8% among 340,000 | AID 624297, 2012; note: potency is the fitted concentration of half-maximal effect; % of control where 0% means no effect; nearly all actives have a fitted effect of over 55% in size
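Hoechst fluorescence of nuclei (405 nm excitation, 500-530 nm emission) measured by plate-scanning imager after 48 hr compound exposure at 37 C; re-replication scored as increased number of nuclei with elevated intensity.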
DT40 TDP1 CPT: qHTS for Inhibitors of human tyrosyl-DNA phosphodiesterase 1 (TDP1): qHTS in cells in presence of CPT | chicken DT40 Tdp1-/-;hTDP1 cells + 20 nM CPT, ATP luminescence, 48 h | hit rate 12% among 420,000 | Potency, µM (doses to about 46.2 µM), without a hit: at the highest dose activity change, negative = growth inhibition, most hits filed as inhibitors; note: potency is the fitted concentration of half-maximal effect; % is set by controls: 0 for no effect and ±100 for the full control effect; nearly all actives have a fitted effect of over 55% in size
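Chicken DT40 Tdp1-/- cells complemented with human TDP1, 400 cells/well, exposed to compounds plus 20 nM camptothecin for at least 48 h at 37 C; viability read as ATP content by CellTiter-Glo luminescence.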
DT40 TDP1 no CPT: qHTS for Inhibitors of human tyrosyl-DNA phosphodiesterase 1 (TDP1): qHTS in cells in absence of CPT; hit rate 15% among 420,000; DT40 Tdp1-/- hTDP1 cells, no CPT, ATP luminescence, 48 h; AID 686978, 2013; Potency, µM (doses to about 46.2 µM), for inactives: at the top dose activity change, negative = growth inhibition, actives largely listed as inhibitors; note: potency is the fitted concentration of half-maximal effect; % is set by controls: 0 for no effect and ±100 for the full control effect; nearly all actives have a fitted effect of over 55% in size
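Luminescent ATP content (CellTiter-Glo) served as the growth readout. Knockout chicken DT40 cells expressing human TDP1 were exposed to compounds without camptothecin for a minimum 48 hr at 37 °C.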
Chronic BCR inh: qHTS Assay to Find Inhibitors of Chronic Active B-Cell Receptor Signaling. ABC-DLBCL IkBa-CBG/CBR reporter, luminescence ratio, 4 h. hit rate 0.05% among 340,000. AID 493014, 2011. Potency, µM (doses to about 46.1 µM), for the others: at the highest dose activity change, negative = inhibition, usual class: inhibitors; active = well fitted inhibition curve with a large enough effect in the signal ratio, with a control signal flat, not every such curve was filed as active; inconclusive = small, poorly fitted or top-dose-only effect, or effect the other way, or a change in a side signal; the % refers to the signal ratio;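 note: potency is the fitted concentration of half-maximal effect; plate controls were basal doxycycline-induced cells for no effect and cells given 10 µM MG132 for full effect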
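Concentration-response series (up to 46 uM) were applied to TMD8 dual-reporter cells for 4 h at 37C with doxycycline. Green/red ratio, after filter-overlap correction, defined %Activity; red signal alone was normalised to basal cells and zero luminescence.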
MCF10A rerep: A quantitative high throughput screen for small molecules that induce DNA re-replication in MCF 10a normal breast cells | MCF 10A DNA re-replication, Hoechst nuclear intensity, 48 h | Potency, µM (titrated, usually from 46.1 µM), without a hit: top-dose activity, positive = re-replication, most hits filed as activators | hit rate 2.9% among 350,000; note: potency is the fitted concentration of half-maximal effect; % of control where 0% means no effect; nearly all actives have a fitted effect of over 50% in size
The depositor's hits bear a star; ? = inconclusive; . = not tested or not shown; ! = a repeat was not active; [ ] = remark or other dose. Shown are actives, neighbours in structure and some others; about 19% of the full set was active somewhere. Unless noted, calls come from the whole dose curve; as a rule, active = well fitted curve in the direction sought with a large enough effect; inconclusive = small, poorly fitted or top-dose-only effect, or another doubt; inactive = no such curve, though single readings can be large; an effect the other way counts as inactive or inconclusive.

SMILES | IL-1B inflam inh | SW480 rerep | DT40 TDP1 CPT | DT40 TDP1 no CPT | Chronic BCR inh | MCF10A rerep
CC(=O)NC(Cc1ccc(N(CCCl)CCCl)cc1)C(=O)NC(C(=O)O)C(C)C (configuration not stated) | -14 | -5% | -9% | -21% | 10% | 14%
CNc1ccc2oc(C[C@@H]3OC4(CC[C@@H]3C)O[C@H]([C@@H](C)C(=O)c3ccc[nH]3)[C@H](C)C[C@H]4C)nc2c1C(=O)O (some centres not stated) | . | . | 2.3µM* | 4.6µM* | . | .
O=C1c2ccccc2C(=O)N1SC1CCCCC1 | 73 | ? | 3.7µM* | 3.7µM* | ? | ?
CN1C2CCC1CC(OC(=O)c1cc(Cl)cc(Cl)c1)C2 (configuration not stated) | -24 | ? | 15µM* | ? | -28% | ?
CN(C)CC(C(=O)Cc1ccccc1)c1ccccc1 (configuration not stated) | -96* | 4.6µM* | 0.92µM* | 0.65µM* | . | 13µM*
OCCOCC#CCN1CCOCC1 | -8 | 4% | 9% | -4% | 0% | -8%
O=C(CSc1nnc(NC(=O)c2ccccc2F)s1)NCc1ccc(F)cc1 | 0 | ? | -18% | 13% | 4% | 6%
Ic1cncc(OC[C@@H]2CCN2)c1 | . | . | 14% | -1% | . | .
C[C@@]12CC[C@@H](c3cc4c(cc3C1)OCO4)N2c1ccccc1 | 30 | . | ? | ? | . | .
C#CCOc1cc(C2C3=C(COC3=O)Nc3cc4c(cc32)OCO4)ccc1OC (configuration not stated) | 85 | 2.1µM* | 21µM* | -61% | ? | ?
COc1ccc(P2(=O)Nc3ccccc3N2)cc1 | 7 | -8% | 15µM* | ? | ? | -2%
N#CC1c2ccccc2-n2nncc2CN1S(=O)(=O)c1ccccc1 (configuration not stated) | 18 | 0% | -2% | -1% | . | -2%
CCN1CCN(C(=O)COc2ccc3oc4c(c3c2)CCCC4)CC1 | 10 | -5% | ? | 21µM* | 1% | -2%
CCOC(=O)[C@]12Cc3cc(Cl)ccc3[C@H]1N(C1CCCCC1)C(=O)c1cc(OC)ccc12 | -110* | . | 0.52µM* | 0.52µM* | . | .
Cn1c(=O)n(C)c2cc(CNCCc3ccc(F)cc3)ccc21 | . | . | 16µM* | 26µM* | . | .
CCN1CCN(C(=O)COc2ccc(S(=O)(=O)NC(C)C)cc2)CC1 | 28 | -1% | -8% | -4% | 10% | -2%
Cc1ccc(NC(=O)Cn2c(=O)oc3ccccc32)cc1Cl | 8 | -1% | ? | ? | ? | -5%
CC(C)CCNC(=O)CSc1nc2ccccc2c(=O)[nH]1 | 39 | -12% | -5% | -8% | -8% | 2%
CCCNC(=O)C1(C)CCN(Cc2ccc3ccccc3c2Br)C1 (configuration not stated) | -14 | . | ? | ? | . | .
O=C(c1ccc2c(c1)N(Cc1ccccc1)CCS2)N1CCC2(CC1)OCCO2 | 18 | -9% | -29% | 8% | 8% | 15%
Cc1ccc(NC(=O)Cn2c(=O)oc3ccccc32)cc1C | -8 | ? | 2% | -2% | ? | 0%
CSCCC(c1nnnn1C1CCCCC1)N1CCC(n2c(=O)[nH]c3ccccc32)CC1 (configuration not stated) | -23 | . | 18µM* | 9.2µM* | . | .
Cc1ccc(NC(=O)N(Cc2ccc3c(c2)OCO3)C2CCN(Cc3ccccc3)CC2)cc1C | . | . | ? | 29µM* | . | .
OCC1OC(n2cnc3cc(Cl)c(Cl)cc32)C(O)C1O (configuration not stated) | ? | . | 15µM*! | ? | . | .
CNc1ccc(C(=O)CC(O)CCC(C)C2OC(=O)CC(O)CC(=O)CC(O)CC(O)CC(O)CC(O)CC3(O)CC(O)C(C(=O)OC)C(CC(O[C@@H]4OC(C)C(O)C(N)C4O)/C=C/C=C/C=C/C=C/C=C/C=C/C=C/C2C)O3)cc1 (some centres not stated) | . | -1% | . | . | . | -3%
SMILES | IL-1B inflam inh | SW480 rerep | DT40 TDP1 CPT | DT40 TDP1 no CPT | Chronic BCR inh | MCF10A rerep
COc1ccccc1NP1(=O)OCC(C)([N+](=O)[O-])CO1 (configuration not stated) | 23 | -3% | -3% | -22% | . | 1%
COC(=O)C1(F)C(=O)NC(=O)NC1O (configuration not stated) | . | . | 14% | -20% | . | .
O=C(O)c1ccc([N+](=O)[O-])c([N+](=O)[O-])c1 | -2 | ? | -10% | -16% | . | ?
COCCNC(=O)c1c(NC(=O)c2ccc(Br)o2)n(Cc2ccccc2)c2nc3ccccc3nc12 | -10 | ? | 18µM* | ? | ? | 5.8µM*
Cc1cc2oc(=O)cc(-c3ccccc3)c2c(C)c1-c1ccc(CO)cc1 | 14 | 1% | 18µM* | 18µM* | ? | ?
COCCNC(=O)c1c(N)n(CCC(C)C)c2nc3ccccc3nc12 | -116* | ? | 12µM* | 18µM* | ? | 3.3µM*
CC(C)(C)n1nnnc1C(c1ccccc1)N1CCC2(CC1)C(=O)NCN2c1ccccc1 (configuration not stated) | 0 | . | ? | ? | . | .
COc1ccccc1CCNC1CCC(C(C)(C)C)CC1 (configuration not stated) | -65* | ? | ? | 21µM* | ? | ?
CCC(=NCc1ccc(F)cc1)c1c(O)n(C)c(=O)n(C)c1=O | -14 | -20% | 23µM* | 18µM* | 3% | -2%
Cc1cc(Br)c(NC(=O)CN2CC=C(c3ccccc3)CC2)c(Br)c1 | -28 | ? | 1% | ? | -3% | ?
CC1CCCCC12C(=O)NC(=O)NC2=O (configuration not stated) | 10 | 2% | -10% | -11% | . | -3%
